hcDAF12 agonist – activates DAF-12 receptor from parasite H. contortus. hit rate 1.4% among 370,000. HEK293 hcDAF-12 lit1-tk-luc reporter, luminescence; 0% DMSO, 100% Δ7-dafachronic acid. activation, % at 6.8 µM;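 active = activation above the mean of all tested compounds plus 3 SD, cut at about 5.5% in these data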
SMARCA2 act – activators of SMARCA2 function. activation, % at 9.1 µM. MG213 cells, MMTV-luciferase reporter, dexamethasone, overnight. hit rate 1% among 370,000; in the data active = activation above about 7.8%
hgDAF-12 ag – activates the H. glycines DAF-12 receptor ligand-binding domain; HEK293 GAL4-hgDAF12 UAS-luciferase reporter, agonist luminescence; normalized to butyrate control; activation, % at 6.8 µM; hit rate 1.8% among 370,000;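 active = activation above a cutoff set at the mean of all screened compounds plus 3 SD, cut at about 10% in these data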
DAX1 inh-1 – NR0B1 (DAX1) inhibition | inhibition, % at 6.75 µM | hit rate 0.99% among 340,000 | P51843 | AID 504766 | HEK293 Gal4-DAX1 luciferase reporter, luminescence;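 active = inhibition above the mean over all tested compounds plus 3 SD, cut at about 4.2% in these data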;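 also: inhibition shows as a rise in luminescence from relieved DAX1 repression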
Target sequence (P51843 207-470 limits assumed): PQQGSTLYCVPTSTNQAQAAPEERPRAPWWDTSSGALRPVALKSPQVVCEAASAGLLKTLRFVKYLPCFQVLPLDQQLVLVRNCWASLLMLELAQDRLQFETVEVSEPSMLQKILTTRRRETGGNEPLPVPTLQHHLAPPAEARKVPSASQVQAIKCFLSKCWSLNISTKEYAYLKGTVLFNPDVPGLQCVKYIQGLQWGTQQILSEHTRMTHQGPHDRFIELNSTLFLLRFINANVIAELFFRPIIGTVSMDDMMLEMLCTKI
ssDAF-12 act – S. stercoralis DAF-12 activation, primary screen; HEK293 ssDAF-12/GRIP1 lit1-tk-luc reporter, luminescence; % of 3 µM dafachronic acid response; activation, % at 6.8 µM; hit rate 1% among 370,000;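 active = activation above the mean over all tested compounds plus 3 SD, cut at about 0.9% in these data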
DAX1 inh-2 – blocks DAX1 repression of SF-1 activated StAR promoter; inhibition, % at 6.8 µM; AID 652010; hit rate 1.1% among 370,000; HEK293T StAR-luciferase reporter, SF-1/DAX-1 repression relief;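 active = inhibition above the mean over all tested compounds plus 3 SD, cut at about 3.6% in these data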;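 also: higher inhibition means more luminescence from relief of DAX-1 repression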
Of the large screens only hits and unclear results are named; the others gave an inactive call; ! = repeats disagree. Sampled rows, rich in hits. Any-hit rate of the full collection: about 4.8%.

CCOc1ccc2oc(C(=O)Nc3ccc4c(c3)OCO4)c(C)c2c1	hgDAF-12 ag 11
CCCCCc1ccc(NC(=O)OCCCN2CCC3(CCC(c4ccccc4)CC3)C2=O)cc1 (stereo unspecified)	none (no result: DAX1 inh-1)
C[C@]12Cc3ccccc3C1CC1=N[C@@H](c3ccc(C(F)(F)F)cc3)O[C@@]13C[C@@H]2C(=O)N3Cc1ccncc1 (stereo partly specified)	none (no result: DAX1 inh-1)
Cc1ccc(OCCCC(=O)NC2CCCCC2)cc1	DAX1 inh-1 5.0
O=C(Nc1ccc(F)cc1)C1CC2CCC1C2 (stereo unspecified)	none
O=C(Cn1cc2c(n1)CCCCC2)N1CCc2ccccc21	hcDAF12 agonist 6.3
COc1cc2c(cc1[N+](=O)[O-])n(C(C)C)c(=O)n2C(C)C	DAX1 inh-1 5.5
Cc1nc(SCn2nnc3ccccc3c2=O)nc(C)c1C	none
COc1ccc2cc(C(=O)CS(=O)(=O)c3ccc(Cl)cc3)c(=O)oc2c1	none (no result: DAX1 inh-1)
O=C(COc1ccccc1Cl)c1ccc2c(c1)CCCC2	hgDAF-12 ag 12
CC(=O)c1sc(N/N=C\c2ccccc2O)nc1C	hgDAF-12 ag 25
O=C(Nc1ccc(F)cc1)C(c1ccccc1)N1CCN(C(=O)c2ccco2)CC1 (stereo unspecified)	DAX1 inh-1 4.7
CN(CCO)c1cccc2c1S(=O)(=O)N(Cc1cn(Cc3cccc(C(F)(F)F)c3)nn1)Cc1ccccc1O2	none (no result: DAX1 inh-1)
CN1CCc2c(sc(NC(=O)c3ccco3)c2C(N)=O)C1	SMARCA2 act 8.0
Cc1ccc(S(=O)(=O)N(C)CC(=O)Nc2nc3ccccc3s2)cc1	none
Cc1ccc(C=Nc2ccccc2C(=O)Nc2ccccc2)cc1	none
O=CNc1cc(-c2ccccc2)cn2c(-c3ccc(F)c(Cl)c3)cnc12	ssDAF-12 act 1.5 (no result: DAX1 inh-1)
C/C(=N\NC(=O)c1cccs1)c1ccc2ccccc2c1	hgDAF-12 ag 11
CCC1CCCCN1C(=O)c1cc2c(=O)n3cccc(C)c3nc2s1 (stereo unspecified)	none (no result: hcDAF12 agonist, SMARCA2 act, hgDAF-12 ag, ssDAF-12 act, DAX1 inh-2)
NS(=O)(=O)c1ccc(NC(=O)c2ccc3c(c2)CCCC3)cc1	none
CCOc1cc(/C=N/n2cnnc2)ccc1O	hcDAF12 agonist 6.5
O=C(NCCCN1CCCC1=O)c1cc(-c2ccc3c(c2)OCO3)nc2ccccc12	ssDAF-12 act 1.0
COc1ccccc1Cc1c(-c2cccc(Br)c2)nc2ccc(Cl)cn12	none (no result: DAX1 inh-1)
N/C(=N\OC(=O)CCC1CCCC1)c1ccccn1	DAX1 inh-2 4.2
CC(C)n1nnnc1C1(C)CSCC(=O)N1Cc1cccc(F)c1 (stereo unspecified)	none (no result: DAX1 inh-1)
COc1ccc(OC)c(NC(=O)c2[nH]c(C)c(C(C)=O)c2C)c1	hcDAF12 agonist 5.8
CCC(CC)NC(=O)Cc1ccccc1[N+](=O)[O-]	hcDAF12 agonist 5.6
CCOC(=O)CC[C@@H]1CC[C@]2(CCCN(C(=O)c3ccc4ccccc4n3)C2)O1	none (no result: DAX1 inh-1)
Cn1c(O)c(N=NC(=O)C2COc3ccccc3O2)c2ccccc21 (stereo unspecified)	none
O=C1C[C@H](c2ccc3ccccc3c2)N=C2N1/C(=C\c1ccccc1)[C@@H](c1ccccc1C(F)(F)F)N2Cc1ccc2c(c1)OCO2	none (no result: SMARCA2 act, DAX1 inh-1, DAX1 inh-2)
c1ccc2occc2c1	DAX1 inh-1 4.3
O=C(NCCc1ccc(Cl)cc1)C1CCCN1C(=O)Nc1ccc(F)cc1 (stereo unspecified)	none
CC(=O)C1=C(O)C(=O)OC1c1ccc(Cl)cc1 (stereo unspecified)	DAX1 inh-1 4.4
Cc1ccc(OCC(O)CN2C(=O)NC(C)(C)C2=O)cc1C (stereo unspecified)	hgDAF-12 ag 11
COc1ccc(NC(=O)CSc2nnc(Cn3cnc([N+](=O)[O-])n3)n2C)cc1	SMARCA2 act 11.2
COc1ccc(Cc2c(-c3ccc(Cl)cc3)nc3cc(C)c(Br)c(C)n23)c(C)c1	hgDAF-12 ag 13, ssDAF-12 act 0.9 (no result: DAX1 inh-1)
COc1ccc(-c2cc(-c3nnc(SCC(=O)Nc4ccccc4-c4ccccc4)n3N)[nH]n2)cc1	none (no result: DAX1 inh-1)
Cc1cc(C)cc(C(=O)OCCN(C)C2CN(Cc3cn(Cc4ccccc4C(F)(F)F)nn3)S(=O)(=O)C2)c1 (stereo unspecified)	none (no result: DAX1 inh-1)
O=C(Nc1ccc(Cl)cc1)N1CCSCC1	none
Cc1c(C(=O)Nc2nccs2)sc2nc(-c3cccs3)cc(C(F)(F)F)c12	ssDAF-12 act 1.2
CCOC(=O)c1c(C)[nH]c(C(=O)OCc2ccc(C)cc2)c1C	DAX1 inh-2 4.2
CCN(CC)C(=O)C(C)N(C#N)c1nc(C)cc(C)n1 (stereo unspecified)	hcDAF12 agonist 6.3

Compound activity (PubChem BioAssay)
